This is part of a sample that, as a whole, favours compounds with a hit. Of some 83,000 tested, about 20% had one in any assay.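 96-well plates, one dose, 48 hours. Percent growth reported; active if below 10.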 The source made the active and inactive calls.
Legend:
Test in all cases: NCI-60 one-dose screen, 48 h (100 = growth as untreated, 0 = no growth, -100 = all killed)
Conditions in all cases: 10 µM unless noted
SR leukemia = system: SR leukemia
RPMI-8226 leukemia = system: RPMI-8226 leukemia
OVCAR-8 ovarian = system: OVCAR-8 ovarian
OVCAR-5 ovarian = system: OVCAR-5 ovarian
OVCAR-4 ovarian = system: OVCAR-4 ovarian
SK-OV-3 ovarian = system: SK-OV-3 ovarian
IGROV1 ovarian = system: IGROV1 ovarian
OVCAR-3 ovarian = system: OVCAR-3 ovarian
HS 578T breast = system: HS 578T breast
NCI/ADR-RES ovarian = system: NCI/ADR-RES ovarian

Measured: growth

N#Cc1c(-c2cccs2)cc(-c2cnccn2)nc1SCC(=O)N/N=C/c1ccccc1
inactive: SR leukemia 55.9% | OVCAR-8 ovarian 43.4% | OVCAR-5 ovarian 87.2% | SK-OV-3 ovarian 106% | IGROV1 ovarian 61.9% | OVCAR-3 ovarian 27.7% | HS 578T breast 40.7% | NCI/ADR-RES ovarian 37%
active: RPMI-8226 leukemia -23.7% | OVCAR-4 ovarian 3.09%

NC(=O)c1c(NC(=O)c2ccc(C(F)(F)F)cc2)sc2c1CCC(=O)C2
inactive: SK-OV-3 ovarian 37.5% | IGROV1 ovarian 16.2% | HS 578T breast 19.4%
active: SR leukemia 1.33% | RPMI-8226 leukemia -30.3% | OVCAR-8 ovarian 9.01% | OVCAR-5 ovarian 9.87% | OVCAR-4 ovarian -66.9% | OVCAR-3 ovarian -17.2% | NCI/ADR-RES ovarian 0.891%

COc1ccc(/C=N/NC(=O)CSc2nc(-c3cnccn3)cc(-c3cccs3)c2C#N)cc1
inactive: SR leukemia 65.3% | RPMI-8226 leukemia 48.3% | OVCAR-8 ovarian 61.4% | OVCAR-5 ovarian 103% | OVCAR-4 ovarian 92.6% | SK-OV-3 ovarian 75.6% | IGROV1 ovarian 90.7% | OVCAR-3 ovarian 90.6% | HS 578T breast 64.6% | NCI/ADR-RES ovarian 65.8%

O=C(CCCCCCNC(=O)C(O)(O)C(F)(F)F)Nc1nc2ccccc2s1
active: OVCAR-8 ovarian 8.26% | OVCAR-5 ovarian 1.89% | SK-OV-3 ovarian -26.3% | IGROV1 ovarian -3.25% | OVCAR-3 ovarian -38.8% | NCI/ADR-RES ovarian 1.87%
inactive: SR leukemia 16.7% | RPMI-8226 leukemia 13.5% | OVCAR-4 ovarian 35.9% | HS 578T breast 12.5%

Cn1c(SCC(=O)c2ccco2)nc2ccccc2c1=O
inactive: SR leukemia 91.5% | RPMI-8226 leukemia 93.4% | OVCAR-8 ovarian 101% | OVCAR-5 ovarian 111% | OVCAR-4 ovarian 95.5% | SK-OV-3 ovarian 107% | IGROV1 ovarian 86.1% | OVCAR-3 ovarian 107% | HS 578T breast 104% | NCI/ADR-RES ovarian 105%

Cc1[nH]c(C(=O)Nc2ccccc2OCc2cccc(C(=O)NC3CCNC3)c2)c(Cl)c1Cl (stereo not given)
active: SR leukemia -0.792% | RPMI-8226 leukemia -10% | OVCAR-8 ovarian -37% | OVCAR-3 ovarian -26.7%
inactive: OVCAR-5 ovarian 45.3% | OVCAR-4 ovarian 68.3% | SK-OV-3 ovarian 107% | IGROV1 ovarian 31.2% | HS 578T breast 87.6% | NCI/ADR-RES ovarian 67.1%

CC(C)NC(=O)c1cc(-c2ccc(NC(=O)Nc3ccc(F)cc3)cc2)nc2cccnc12
inactive: SR leukemia 94.3% | RPMI-8226 leukemia 109% | OVCAR-8 ovarian 105% | OVCAR-5 ovarian 109% | OVCAR-4 ovarian 104% | SK-OV-3 ovarian 112% | IGROV1 ovarian 110% | OVCAR-3 ovarian 115% | HS 578T breast 109% | NCI/ADR-RES ovarian 104%

CCCCN1C(=O)/C(=c2\sc3n(c2=O)C2C(NN=3)N(CC)C(=O)N2CC)c2cc(C)ccc21 (stereo not given)
inactive: SR leukemia 64.1% | RPMI-8226 leukemia 99.8% | OVCAR-8 ovarian 93% | OVCAR-5 ovarian 96.1% | OVCAR-4 ovarian 97.2% | SK-OV-3 ovarian 108% | IGROV1 ovarian 88.4% | OVCAR-3 ovarian 102% | HS 578T breast 89.7% | NCI/ADR-RES ovarian 81.9%

CCOC(=O)c1ccccc1NC1=C(Cl)C(=O)c2nc(C)ccc2C1=O
inactive: SR leukemia 102% | RPMI-8226 leukemia 99.3% | OVCAR-8 ovarian 100% | OVCAR-5 ovarian 101% | OVCAR-4 ovarian 83.6% | SK-OV-3 ovarian 108% | IGROV1 ovarian 91.4% | OVCAR-3 ovarian 90.6% | HS 578T breast 99% | NCI/ADR-RES ovarian 93.9%

CCOC(=O)c1cccc(NC2=C(Cl)C(=O)c3nc(C)ccc3C2=O)c1
inactive: SR leukemia 37.1% | RPMI-8226 leukemia 53.3% | OVCAR-8 ovarian 97.8% | OVCAR-5 ovarian 104% | OVCAR-4 ovarian 53.7% | SK-OV-3 ovarian 98% | IGROV1 ovarian 17.3% | OVCAR-3 ovarian 46.1% | HS 578T breast 111% | NCI/ADR-RES ovarian 94.6%

O=C(/C=C/c1cccc(Br)c1)c1cccc(OCCCCOc2cccc(C(=O)/C=C/c3cccc(Br)c3)c2)c1
inactive: SR leukemia 98.5% | RPMI-8226 leukemia 56.8% | OVCAR-8 ovarian 105% | OVCAR-5 ovarian 104% | OVCAR-4 ovarian 109% | SK-OV-3 ovarian 107% | IGROV1 ovarian 101% | OVCAR-3 ovarian 105% | HS 578T breast 101% | NCI/ADR-RES ovarian 106%

Cc1csc(/N=C(N)/N=C(\N)c2cccc(Br)c2)n1
inactive: SR leukemia 66.9% | RPMI-8226 leukemia 102% | OVCAR-8 ovarian 96.5% | OVCAR-5 ovarian 102% | OVCAR-4 ovarian 95.5% | SK-OV-3 ovarian 91.5% | IGROV1 ovarian 81.4% | OVCAR-3 ovarian 107% | HS 578T breast 95.1% | NCI/ADR-RES ovarian 72.7%

O=S(=O)(NCCCNc1nccc(-c2[nH]c(-c3ccccc3)nc2-c2ccc(F)c(O)c2)n1)c1ccccc1
inactive: SR leukemia 51.5% | RPMI-8226 leukemia 48.9% | OVCAR-8 ovarian 90.2% | OVCAR-5 ovarian 155% | OVCAR-4 ovarian 118% | SK-OV-3 ovarian 121% | IGROV1 ovarian 114% | OVCAR-3 ovarian 138% | HS 578T breast 116% | NCI/ADR-RES ovarian 108%

NS(=O)(=O)c1nnc(/N=C/c2c(O)[nH]c3ccccc23)s1
inactive: SR leukemia 98.3% | RPMI-8226 leukemia 109% | OVCAR-8 ovarian 99.9% | OVCAR-5 ovarian 121% | OVCAR-4 ovarian 98.5% | SK-OV-3 ovarian 99.5% | IGROV1 ovarian 76.5% | OVCAR-3 ovarian 107% | HS 578T breast 102% | NCI/ADR-RES ovarian 107%

CCOP(=O)(OCC)OC[C@]12CC[C@@H](C)[C@H](C)C1C1=CC[C@@H]3[C@@]4(C)CCCNC(C)(C)[C@@H]4CC[C@@]3(C)[C@]1(C)CC2 (stereo not given in full)
active: SR leukemia -57.7% | RPMI-8226 leukemia -48.9% | IGROV1 ovarian 0.926%
inactive: OVCAR-8 ovarian 61.2% | OVCAR-5 ovarian 70% | OVCAR-4 ovarian 34.4% | SK-OV-3 ovarian 72.7% | OVCAR-3 ovarian 38.4% | HS 578T breast 47.8% | NCI/ADR-RES ovarian 20.6%

Fc1ccc2nc(-c3cnn4cccnc34)sc2c1
inactive: SR leukemia 78% | RPMI-8226 leukemia 87.6% | OVCAR-8 ovarian 83.5% | OVCAR-5 ovarian 101% | OVCAR-4 ovarian 63.5% | SK-OV-3 ovarian 81% | IGROV1 ovarian 49.2% | OVCAR-3 ovarian 84.2% | HS 578T breast 90.1% | NCI/ADR-RES ovarian 96.6%

Cc1ccc2c(n1)C(=O)C(Cl)=C(Nc1ccc(C(C)C)cc1)C2=O
inactive: OVCAR-5 ovarian 103% | SK-OV-3 ovarian 106% | HS 578T breast 55.6% | NCI/ADR-RES ovarian 49.9%
active: SR leukemia 3.93% | RPMI-8226 leukemia -21.7% | OVCAR-8 ovarian 8.76% | OVCAR-4 ovarian -74% | IGROV1 ovarian -53% | OVCAR-3 ovarian -55.7%

C[C@H](Nc1ncnc2ccc(-c3cnc(Cl)c(NS(C)(=O)=O)c3)cc12)c1ccccc1
active: SR leukemia -20.1% | RPMI-8226 leukemia -7.72% | OVCAR-8 ovarian -26.3% | OVCAR-5 ovarian -14.9% | OVCAR-4 ovarian 0.576% | SK-OV-3 ovarian -65.5% | IGROV1 ovarian -28.8% | OVCAR-3 ovarian -65.9% | HS 578T breast -20% | NCI/ADR-RES ovarian 7.69%

CCCCN1C(=O)/C(=c2\sc3n(c2=O)C2C(NN=3)N(CC)C(=O)N2CC)c2cccc(C)c21 (stereo not given)
inactive: SR leukemia 15.1% | RPMI-8226 leukemia 20.3% | OVCAR-8 ovarian 44.6% | OVCAR-5 ovarian 50.9% | OVCAR-4 ovarian 53.8% | SK-OV-3 ovarian 82% | IGROV1 ovarian 34.7% | OVCAR-3 ovarian 28.9% | HS 578T breast 34.4% | NCI/ADR-RES ovarian 24.6%

Clc1cccc(/C=N/Nc2nc(N/N=C/c3cccc(Cl)c3)nc(N3CCOCC3)n2)c1
active: SR leukemia 7.7%
inactive: RPMI-8226 leukemia 38.8% | OVCAR-8 ovarian 49.5% | OVCAR-5 ovarian 95.5% | OVCAR-4 ovarian 66.4% | SK-OV-3 ovarian 130% | IGROV1 ovarian 50.7% | OVCAR-3 ovarian 56.3% | HS 578T breast 67.5% | NCI/ADR-RES ovarian 61.8%

Cc1ccc(C(=O)Nc2ccc(CNCCN3CCOCC3)c(C(F)(F)F)c2)cc1C#Cc1cnc2cccnn12
inactive: OVCAR-8 ovarian 13.3% | OVCAR-5 ovarian 33.5% | OVCAR-4 ovarian 25.1% | SK-OV-3 ovarian 57.7% | IGROV1 ovarian 10.6% | OVCAR-3 ovarian 21.6%
active: SR leukemia -15.7% | RPMI-8226 leukemia -12.8% | HS 578T breast -13.3% | NCI/ADR-RES ovarian 5.66%

CCOC(=O)c1ccc(NC2=CC(=O)C(C)=C(C)C2=O)cc1
inactive: SR leukemia 50.3% | RPMI-8226 leukemia 66.1% | OVCAR-8 ovarian 83.7% | OVCAR-5 ovarian 104% | SK-OV-3 ovarian 92% | IGROV1 ovarian 79.2% | HS 578T breast 94.1% | NCI/ADR-RES ovarian 65.4%
active: OVCAR-4 ovarian -63% | OVCAR-3 ovarian 0.628%

Cc1ccccc1NC(=O)Nc1nc2ccc([N+](=O)[O-])cc2s1
active: SR leukemia 6.41% | RPMI-8226 leukemia 5.55% | OVCAR-8 ovarian 9.56% | OVCAR-4 ovarian 3.62% | SK-OV-3 ovarian -19.4% | NCI/ADR-RES ovarian 6.24%
inactive: OVCAR-5 ovarian 16.9% | IGROV1 ovarian 22.6% | OVCAR-3 ovarian 10.1% | HS 578T breast 24.1%

NC1=NC2(CCCC2)N(c2ccc(S(=O)(=O)Nc3nccs3)cc2)C(N)=N1
inactive: SR leukemia 98.2% | RPMI-8226 leukemia 94.1% | OVCAR-8 ovarian 105% | OVCAR-5 ovarian 101% | OVCAR-4 ovarian 110% | SK-OV-3 ovarian 114% | IGROV1 ovarian 103% | OVCAR-3 ovarian 116% | HS 578T breast 109% | NCI/ADR-RES ovarian 100%

COc1ccc(C2CC(c3cccc(OCCCCOc4cccc(C5=NOC(c6ccc(OC)cc6)C5)c4)c3)=NO2)cc1 (stereo not given)
active: RPMI-8226 leukemia -21.9%
inactive: SR leukemia 29.9% | OVCAR-8 ovarian 93.5% | OVCAR-5 ovarian 111% | OVCAR-4 ovarian 90.3% | SK-OV-3 ovarian 106% | IGROV1 ovarian 89.6% | OVCAR-3 ovarian 96.2% | HS 578T breast 109% | NCI/ADR-RES ovarian 107%

CCCCCN1C(=O)/C(=c2\sc3n(c2=O)C2C(NN=3)N(CC)C(=O)N2CC)c2cccc(C)c21 (stereo not given)
inactive: SR leukemia 13.6% | RPMI-8226 leukemia 39.1% | OVCAR-8 ovarian 73.3% | OVCAR-5 ovarian 72.4% | OVCAR-4 ovarian 52.1% | SK-OV-3 ovarian 89.3% | IGROV1 ovarian 44.8% | OVCAR-3 ovarian 32.9% | HS 578T breast 34.3% | NCI/ADR-RES ovarian 30.7%

From PubChem BioAssay (NCI)
